This note sets out measurements from PubChem BioAssay.

Test [1] is described as follows: liver-stage malaria parasite growth inhibition, primary screen, cell-based, HepG2, luciferase luminescence, HepG2 viability (AID 624349; in the data active = parasite load remaining mostly below about 12%, no sharp cut-off; inactive = mostly above about 10%;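 note: 100% = mean of DMSO negative control wells on the same plate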). The conditions noted are these: P. berghei liver stage in HepG2, luciferase luminescence, concentration not given here; parasite load remaining: stronger effect = lower value; viability: measured here: HepG2 viability without parasites.
Test [2] relates to Hepatitis C virus NS3 helicase. The test can be described thus: HCV NS3 helicase inhibitors, primary screen, biochemical, fluorescence polarization, LOPAC1280 library (AID 687035; in the data active = inhibition above about 37%). The conditions noted are these: Purified HCV NS3 helicase, Cy5-dT15 ssDNA binding fluorescence polarization; stronger effect = higher value; concentration not given here.
The nature of test [3]: Cy5 fluorescence quenching or enhancement artefacts, artefact control for HCV NS3 helicase inhibitor project, biochemical, LOPAC1280 (AID 687037). The conditions noted are these: Cy5-DNA-NS3h complex fluorescence interference counterscreen.
Test [4] can be described thus: Cy5 fluorescence interference with SSB-bound oligo, artefact control for HCV NS3 helicase inhibitor project, biochemical, NIH Clinical Collection, E. coli SSB (AID 743268).
Test [5] concerns Hepatitis C virus NS3 helicase. Nature of the test: HCV NS3 helicase inhibitors, primary screen, biochemical, fluorescence polarization, NIH Clinical Collection (AID 743270). Particulars: NS3 helicase binding to Cy5-dT15 DNA, stronger effect = higher value, concentration not given here.
Test [6] has as its target Single-stranded DNA-binding protein (Escherichia coli (strain K12)) (UniProt P0AGE0). Nature of the test: E. coli SSB displacement from DNA, counter-screen for HCV NS3 helicase inhibitor project, biochemical, fluorescence polarization, NIH Clinical Collection (AID 743271; in the data active = inhibition above about 28%). The conditions noted are these: stronger effect = higher value, concentration not given here.
A short description of test [7]: fluorescence interference in NS3h assay format, artefact control for HCV NS3 helicase inhibitor project, biochemical, NIH Clinical Collection (AID 743272).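 Note: HCV NS3 helicase with a Cy5 labelled single stranded DNA probe.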 The conditions noted are these: fluorescence interference counterscreen, stronger effect = lower value.
Test [8] relates to Neuropilin-2 / VEGF-C interaction (human). The test can be described thus: inhibitors of NRP2–VEGF-C binding, biochemical, microplate binding format, z-score (AID 743281). The conditions noted are these: microplate NRP2/VEGF-C binding assay; stronger effect = lower value.
A short description of test [9]: stimulators of nuclear beta-catenin in C2C12, primary screen, imaging, WNT3A-conditioned medium, mouse C2C12, NPC library (AID 1117326; in the data active = nuclear beta-catenin stimulation mostly above about 4.2%, no sharp cut-off; inactive = mostly below about 10%). Particulars: stronger effect = higher value.
A short description of test [10]: stimulators of insulin release from INS-1E, primary screen, cell-based, 5 mM glucose, NPC library (AID 1117329;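 active = compound raises insulin release from rat beta cells at 5 mM glucose, no numeric limit stated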). The conditions noted are these: rat INS-1E insulin secretion, at 10 µM, stronger effect = higher value.
Test [11] in a line: growth inhibition of GSK3B-pretreated HCT116 cells – cell-based, CellTiter-Glo, 0.2 to 20 µM (AID 1117336;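 active = compounds lowering colon cancer cell viability after pretreatment blocking the GSK3B kinase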). Particulars: HCT116 viability after GSK3B inhibitor, at 20 µM, stronger effect = higher value.
Test [12] can be described thus: inhibition of endothelial tube formation, primary screen, imaging, VEGF stimulated, CD31 staining, tube area, NPC library (AID 1117340;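 active = compound that reduces growth-factor-driven endothelial tube area in a mixed cell culture, no cutoff stated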). Particulars: VEGF-stimulated ADSC/ECFC co-culture, at 10 µM, stronger effect = higher value.
A short description of test [13]: glucagon-like peptide 1 release enhancers, primary assay, NCI-H716 cell line, NPC library (AID 1117341;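 active = compound raises GLP1 secretion from the human gut endocrine cells, with no numeric limit stated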). The conditions noted are these: NCI-H716 cells, at 10 µM, stronger effect = higher value.
Test [14] in a line: HCT116 colon cancer cell growth inhibition, primary screen, CellTiter-Glo luminescence, NPC library (AID 1117342;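 active = compounds that lower survival of HCT116 colon cancer cells in the luminescence readout, no numeric limit stated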). Particulars: at 20 µM (top of the series).
Test [15] in a line: CellTiter-Glo luminescent readout of SW480 viability loss, NPC library primary (AID 1117343;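 active = compounds that lower viability of the colon cancer cells in the luminescence readout, with no numeric limit stated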). Particulars: CellTiter-Glo luminescence; at 20 µM (top of the series).
The nature of test [16]: decreased DLD-1 cellular survival, CellTiter-Glo luminescent readout, NPC compound collection, primary HTS (AID 1117346;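 active = compounds that lower survival of DLD-1 colon cancer cells in the luminescence readout, no cutoff given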). The conditions noted are these: DLD-1 viability, CellTiter-Glo luminescence; at 20 µM (top of the series).

Several values for one entry are separate records, joined by “and”; a condition that tells them apart may be missing. Equal values may be shown once. Where a structure was tested more than once in an assay, its records may differ in their call. Activity calls are given as the source filed them. Unless noted, the rule behind the calls is not given here.

Regarding `O=C(NCCN1CCOCC1)c1ccc(Cl)cc1`, the parasite load remaining in [1] was 153% (inactive) and 134% (inactive). Further, the viability in test [1] was 108% and 80.7%. The results for the inhibition in [2], in [5] and in [6] were -6% (inactive), 5.94% (inactive) and 8.37% (inactive), respectively. Also, the fluorescence ratio (interference) in test [3] is 0.9 (inactive). For the same compound, the fluorescence ratio in [4] was 1.03 (inactive); in test [7], 0.99 (inactive). Besides, the z-score in [8] is -0.561 (inactive). For the same compound, the nuclear beta-catenin stimulation in test [9] (at 10 µM) was 0.1% (inactive); in test [9] (stimulation, at 2 µM) it was 0.4%. The insulin secretion stimulation in [10] was -2.6% (inactive). Besides, the viability decrease in test [11] was -7.6% (inactive). The tube area decrease in test [12] was 6% (inactive). The GLP1 secretion stimulation in test [13] is 0.4% (inactive). In addition, the inhibition of viability in [14] was -2.6% (inactive). The viability decrease (inhibition) in [15] is 35.1% (inactive); in [16] it was -7.9% (inactive).

For the compound `Cc1cn([C@H]2C=C[C@@H](CO)O2)c(=O)[nH]c1=O`, in test [1], the parasite load remaining is 72.2% (inactive) and 110% (inactive). In addition, the viability in test [1] was 107% and 74.4%. Moreover, the inhibition in test [2] was -2% (inactive); in test [5], -3.56% (inactive) and -2.27% (inactive); in test [6], -0.87% (inactive) and -5.05% (inactive). The fluorescence ratio (interference) in test [3] is 1 (inactive). Moreover, the fluorescence ratio in [4] is 1.04 (inactive) and 0.101 (active); in test [7] it was 0.98 (inactive) and 1.04 (inactive). The z-score in test [8] was 0.0189 (inactive). The nuclear beta-catenin stimulation in test [9] (at 10 µM) was -0.2% (inactive); in test [9] (stimulation, at 2 µM), 1.1%. Besides, the insulin secretion stimulation in [10] is 4.4% (inactive). Moreover, the viability decrease in test [11] is -0.2% (inactive). The tube area decrease in [12] is -1.6% (inactive). The GLP1 secretion stimulation in test [13] is -0.3% (inactive). The inhibition of viability in [14] is 1.2% (inactive). Also, the viability decrease (inhibition) is -4.8% (inactive) in test [15] and -8.9% (inactive) in [16].

Take `CN(C)CC[C@@H](c1ccc(Br)cc1)c1ccccn1`: the parasite load remaining in test [1] is 84.6% (inactive). Moreover, the viability in test [1] was 70.1%. The inhibition in test [2] is 0% (inactive); in test [5] it was -2.77% (inactive); in test [6] it was -3.18% (inactive). Further, the fluorescence ratio (interference) in test [3] is 1 (inactive). Moreover, the figures for the fluorescence ratio in test [4] and in [7] were 1.07 (inactive) and 0.87 (inactive), respectively. For the same compound, the z-score in [8] is -0.605 (inactive). Further, the nuclear beta-catenin stimulation in [9] (at 10 µM) is 1.1% (inactive); in test [9] (stimulation, at 2 µM), -0.3%. In addition, in [10], the insulin secretion stimulation is 81.9% (active). For the same compound, in test [11], the viability decrease was -41.6% (inactive). For the same compound, in test [12], the tube area decrease was -18.3% (inactive). The GLP1 secretion stimulation in test [13] was 1.6% (inactive). For the same compound, the inhibition of viability in [14] was 27.2% (inactive). The viability decrease (inhibition) in test [15] was 30.9% (inactive); in [16] it was 10.2% (inactive).

Take `CCOC(=O)c1ncn2c1CN(C)C(=O)c1cc(F)ccc1-2`: in test [1], the parasite load remaining is 6.63% (inactive) and 66.3% (inactive). Moreover, the viability in test [1] was 73.1% and 107%. In addition, the values for the inhibition in [2], in test [5] and in test [6] were -4% (inactive), 1.98% (inactive) and -0.1% (inactive), respectively. In test [3], the fluorescence ratio (interference) is 1 (inactive). The fluorescence ratio in [4] was 1.05 (inactive); in test [7], 0.99 (inactive). The z-score in test [8] was -0.197 (inactive). Moreover, the nuclear beta-catenin stimulation in test [9] (at 10 µM) is 0.8% (inactive); in test [9] (stimulation, at 2 µM), -0.7%. Also, the insulin secretion stimulation in [10] was 1.6% (inactive). In addition, the viability decrease in [11] is -39.4% (inactive). Further, in test [12], the tube area decrease was -3.4% (inactive). For the same compound, the GLP1 secretion stimulation in test [13] was 0.1% (inactive). Also, the inhibition of viability in test [14] is 0.15% (inactive). Besides, the results for the viability decrease (inhibition) in test [15] and in [16] were 17.1% (inactive) and 4% (inactive), respectively.
